Measured values: PubChem BioAssay (EPA / NIEHS)
Calls of active or inactive are those of the source. How the source made its calls: active means hit-call score of the fitted dose curve at least 0.9, where 1 is the maximum; inactive means score below 0.9.

Key:
[1] = read-out: Vascular endothelial growth factor receptor 2 (Homo sapiens) (UniProt P35968); experiment: BSK_4H_VEGFRII: BioMAP Diversity Plus: 4H Assay for Vascular endothelial growth factor receptor 2 (VEGFR2) Biomarker Activity (AID 2283031); details: primary human endothelial cells (HUVEC); actives raise or lower the signal
Method in brief: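 HUVEC (human primary), 4H system; 24 h post-dose; VEGFRII by ELISA; bidirectional curve fit vs DMSO baseline; gain or loss of signal scored.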

[2] = read-out: Vascular cell adhesion molecule 1 (VCAM1), VCAM1 (gene 7412); experiment: BSK_4H_VCAM1: BioMAP Diversity Plus: 4H Assay for Vascular cell adhesion molecule 1 (VCAM1) Biomarker Activity (AID 2283033); details: primary human endothelial cells (HUVEC); actives raise or lower the signal
Method in brief: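 Primary human umbilical vein endothelial cells, 4H stimulation system, treated for 24 h; cell-surface VCAM-1 quantified by ELISA. Bidirectional fitting against DMSO; cytotoxicity tracked by SRB total-protein staining in parallel cultures.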

[3] = read-out: Interferon-gamma inducible Protein 10 (IP10), CXCL10 (gene 3627); experiment: BSK_BE3C_IP10: BioMAP Diversity Plus: BE3C Assay for Interferon-gamma inducible Protein 10 (IP10) Biomarker Activity (AID 2283034); details: primary human bronchial epithelial cells; actives raise or lower the signal
Method in brief: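 Primary human bronchial epithelial cells, with IP-10 measured by ELISA 24 hours after chemical dosing. Bidirectional fit against DMSO; cytotoxicity checked by SRB total protein staining in parallel cultures.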

[4] = read-out: Monokine induced gamma interferon (MIG), CXCL9 (gene 4283); experiment: BSK_BE3C_MIG: BioMAP Diversity Plus: BE3C Assay for Monokine induced gamma interferon (MIG) Biomarker Activity (AID 2283035); details: primary human bronchial epithelial cells; actives raise or lower the signal;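 further: MIG protein measured by ELISA in BE3C cultures after 24 h of dosing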
Method in brief: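 ELISA read-out of MIG in human lung bronchial epithelial primary cultures, 24 h post-dosing. Bidirectional curve fit vs DMSO baseline.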

[5] = read-out: Transforming growth factor beta 1 (TGFb1), TGFB1 (gene 7040); experiment: BSK_BE3C_TGFb1: BioMAP Diversity Plus: BE3C Assay for Transforming growth factor beta 1 (TGFb1) Biomarker Activity (AID 2283036); details: primary human bronchial epithelial cells; actives raise or lower the signal
Method in brief: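 Primary human bronchial epithelial cells dosed with chemical; TGF-b1 measured by ELISA 24 h after dosing. Bidirectional curve fitting against DMSO negative control; SRB total-protein staining in parallel cultures gauged cytotoxicity.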

[6] = read-out: Plasminogen activator inhibitor-1 (PAI1), SERPINE1 (gene 5054); experiment: BSK_BE3C_PAI1: BioMAP Diversity Plus: BE3C Assay for Plasminogen activator inhibitor-1 (PAI1) Biomarker Activity (AID 2283037); details: primary human bronchial epithelial cells; actives raise or lower the signal
Method in brief: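 Primary human bronchial epithelial cells (BE3C system) exposed 24 h; PAI-1 quantified by ELISA. Parallel sulforhodamine B staining of total protein flags cytotoxicity. Bidirectional fit versus DMSO.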

[7] = read-out: urokinase plasminogen activator (uPA), PLAU (gene 5328); experiment: BSK_BE3C_uPA: BioMAP Diversity Plus: BE3C Assay for urokinase plasminogen activator (uPA) Biomarker Activity (AID 2283038); details: primary human bronchial epithelial cells; actives raise or lower the signal;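 further: uPA protein level quantified by ELISA in cell cultures; uPA read one day after compound addition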
Method in brief: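 ELISA read-out of uPA in human lung primary bronchial epithelial cultures, 24 h post-dosing. Gain or loss of signal fitted bidirectionally relative to DMSO baseline; cytotoxicity checked in parallel cultures via SRB total protein stain.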

[8] = read-out: Urokinase-type plasminogen activator receptor (uPAR), PLAUR (gene 5329); experiment: BSK_BE3C_uPAR: BioMAP Diversity Plus: BE3C Assay for Urokinase-type plasminogen activator receptor (uPAR) Biomarker Activity (AID 2283039); details: primary human bronchial epithelial cells; actives raise or lower the signal;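 further: uPAR protein level measured by ELISA on the cells; cells exposed to compound for one day before measurement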
Method in brief: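 Primary human bronchial epithelial cells dosed for 24 h; uPAR quantified by ELISA with bidirectional fitting against DMSO. Overt cytotoxicity assessed in parallel cultures by SRB total-protein staining (0.1% SRB, 560 nm).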

[9] = read-out: Interleukin-6 (IL6), IL6 (gene 3569); experiment: BSK_CASM3C_IL6: BioMAP Diversity Plus: CASM3C Assay for Interleukin-6 (IL6) Biomarker Activity for (AID 2283040); details: primary human coronary artery smooth muscle cells; actives raise or lower the signal
[10] = read-out: Tissue plasminogen activator (tPA), PLAT (gene 5327); experiment: BSK_BE3C_tPA: BioMAP Diversity Plus: BE3C Assay for Tissue plasminogen activator (tPA) Biomarker Activity (AID 2283041); details: primary human bronchial epithelial cells; actives raise or lower the signal;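 further: tPA level quantified by ELISA one day after compound addition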
Method in brief: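 Primary human bronchial epithelial cells in the BE3C system, exposed to compound for 24 h. tPA was quantified by ELISA; DMSO served as baseline, with gain or loss of signal fitted. Cytotoxicity checked in parallel cultures by SRB total-protein staining.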

[11] = read-out: Interleukin-8 (IL8), CXCL8 (gene 3576); experiment: BSK_CASM3C_IL8: BioMAP Diversity Plus: CASM3C Assay for Interleukin-8 (IL8) Biomarker Activity (AID 2283042); details: primary human coronary artery smooth muscle cells; actives raise or lower the signal;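 further: IL-8 protein level quantified by ELISA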
[12] = read-out: Human Leukocyte Antigen - DR isotype (HLADR), HLA-DRA (gene 3122); experiment: BSK_CASM3C_HLADR: BioMAP Diversity Plus: CASM3C Assay for Human Leukocyte Antigen - DR isotype (HLADR) Biomarker Activity (AID 2283043); details: primary human coronary artery smooth muscle cells; actives raise or lower the signal;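 further: cell-surface HLA-DR protein level quantified by ELISA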
[13] = read-out: Macrophage colony-stimulating factor (MCSF), CSF1 (gene 1435); experiment: BSK_CASM3C_MCSF: BioMAP Diversity Plus: CASM3C Assay for Macrophage colony-stimulating factor (MCSF) Biomarker Activity (AID 2283044); details: primary human coronary artery smooth muscle cells; actives raise or lower the signal;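 further: M-CSF protein amount quantified by ELISA after 24 h exposure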
[14] = read-out: Low-density lipoprotein receptor (LDLR), LDLR (gene 3949); experiment: BSK_CASM3C_LDLR: BioMAP Diversity Plus: CASM3C Assay for Low-density lipoprotein receptor (LDLR) Biomarker Activity (AID 2283045); details: primary human coronary artery smooth muscle cells; actives raise or lower the signal;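 further: LDLR protein level on the cell surface quantified by ELISA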
[15] = read-out: Monocyte Chemoattractant Protein-1 (MCP1), CCL2 (gene 6347); experiment: BSK_CASM3C_MCP1: BioMAP Diversity Plus: CASM3C Assay for Monocyte Chemoattractant Protein-1 (MCP1) Biomarker Activity (AID 2283046); details: primary human coronary artery smooth muscle cells; actives raise or lower the signal;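 further: MCP-1 level quantified by ELISA 24 h after dosing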
[16] = BSK_CASM3C_Proliferation: Cell Proliferation Assessment in the BioMAP Diversity Plus: CASM3C Assay (AID 2283047); details: primary human coronary artery smooth muscle cells;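 further: sulforhodamine B total protein stain as relative cell number at 560 nm; sub-confluent cells exposed 48 h before staining; fitted both ways against DMSO so gain or loss of cell number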
[17] = read-out: Monokine induced gamma interferon (MIG), CXCL9 (gene 4283); experiment: BSK_CASM3C_MIG: BioMAP Diversity Plus: CASM3C Assay for Monokine induced gamma interferon (MIG) Biomarker Activity (AID 2283048); details: primary human coronary artery smooth muscle cells; actives raise or lower the signal;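 further: MIG protein level measured by ELISA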
[18] = read-out: serum amyloid A (SAA), SAA1 (gene 6288); experiment: BSK_CASM3C_SAA: BioMAP Diversity Plus: CASM3C Assay for serum amyloid A (SAA) Biomarker Activity (AID 2283049); details: primary human coronary artery smooth muscle cells; actives raise or lower the signal;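 further: SAA protein level quantified by ELISA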
[19] = BSK_CASM3C_SRB: Viability Assessment in the BioMAP Diversity Plus: CASM3C Assay (AID 2283050); details: primary human coronary artery smooth muscle cells

Measured: AC50

N#Cc1c[nH]cc1-c1cccc2c1OC(F)(F)O2
active: [2] 20 µM | [16] 20 µM
inactive: all other assays above

Clc1cccc(C(Cl)(Cl)Cl)n1
inactive: all assays above

Nc1c(Cl)c(F)nc(OCC(=O)O)c1Cl
inactive: all assays above

CC(C)Nc1nc(Cl)nc(NC(C)C)n1
inactive: all assays above

O=C(Nc1ccccc1-c1ccc(Cl)cc1)c1cccnc1Cl
not listed: [3]
inactive: all other assays above

CCCCC(C#N)(Cn1cncn1)c1ccc(Cl)cc1 (configuration not stated)
not listed: [3]
inactive: all other assays above

COc1cc(OC)nc(NC(=O)NS(=O)(=O)c2ncccc2OCC(F)(F)F)n1
not listed: [3]
inactive: all other assays above

COC(=O)c1c(C(F)F)nc(C(F)(F)F)c(C2=NCCS2)c1CC(C)C
active: [2] 20 µM | [6] 3.97 µM
not listed: [3]
inactive: all other assays above

CSC(=O)c1c(C(F)F)nc(C(F)(F)F)c(C(=O)SC)c1CC(C)C
active: [9] 3.97 µM
inactive: all other assays above
